Here are results for three molecules from PubChem BioAssay (NCI).

The structures appear in SMILES notation. Compounds without any hit were thinned out: in the full panel of roughly 83,000, 20% have a hit.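 Note: values are percent growth. 100 is the growth of untreated cells, values between 100 and 0 indicate rising inhibition; between -100 and 0 indicates cell death.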 A number with no mark means an inactive call. Active and inactive are the calls of the source. The calls were made as follows: active = growth percent below 10; inactive = the rest.

Test systems include HCT-15 colon; HT29 colon; SNB-75 CNS; SNB-19 CNS; U251 CNS; PC-3 prostate; UACC-62 melanoma; SK-MEL-28 melanoma; LOX IMVI melanoma.
Holding throughout (assay): NCI-60 one-dose screen, 48 h (100 = growth as untreated, 0 = no growth, -100 = all killed)
Settings in all cases: 10 µM unless noted

Take `COc1ccc(-c2cc(/C=C/C(=O)c3ccc(N)cc3)[nH]n2)cc1`: the growth in the assay with HCT-15 colon was 17%; in the assay with HT29 colon it was 10.4%; with SNB-75 CNS it was -0.764% (active); in the assay on SNB-19 CNS, 27.6%; in the assay on U251 CNS it was 14.4%; in the assay on PC-3 prostate it was 26.4%. For the same molecule, the growth is 24.7% with UACC-62 melanoma and 34.6% in the assay on SK-MEL-28 melanoma.
With `Oc1cccc2ccc(N/N=C/c3cc(CN4CCCCC4)c(O)c4ncccc34)nc12`, the growth with HCT-15 colon was 20.6%; in the assay with HT29 colon it was 14.7%; with SNB-75 CNS it was 27.4%; in the assay with SNB-19 CNS, 19.9%; in the assay on U251 CNS it was -1.42% (active); in the assay on PC-3 prostate, 5.8% (active). The growth in the assay with UACC-62 melanoma was 8.94% (active); in the assay with LOX IMVI melanoma, -58.4% (active); in the assay with SK-MEL-28 melanoma it was 23%.
Consider `CC(=O)O[C@H]1CC[C@]2(C)[C@H]3C(=O)C=C4[C@@H]5C[C@](C)(C(=O)N6CCCNCC6)CC[C@]5(C)CC[C@@]4(C)[C@]3(C)CC[C@H]2C1(C)C`, for which the growth was -96.5% (active) with HCT-15 colon; -63.5% (active) in the assay with HT29 colon; 80.1% in the assay on SNB-75 CNS; 9.77% (active) in the assay with SNB-19 CNS; -94.5% (active) with U251 CNS; 6.04% (active) in the assay with PC-3 prostate. Besides, the results for the growth in the assay on UACC-62 melanoma and with SK-MEL-28 melanoma were 13.7% and -74.5% (active), respectively.
